Data on six compounds can be found in PubChem BioAssay.

Assay [1] relates to Plasmodium falciparum Sir2 (PF13_0152, Sir2A). Put plainly: Plasmodium falciparum Sir2A binding compounds – biochemical, small-molecule microarray, 635 nm fluorescence, primary screen (AID 1098).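 Note: score merges spot fluorescence intensity with its signal-to-noise ratio.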 The conditions noted are these: fluorescence 635 nm, higher = more signal.
Assay [2] is described as follows: probe aDKK1 binding to arrayed compounds – biochemical, biotinylated probe, 635/667 nm fluorescence, primary screen (AID 1099).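 Note: score merges 667nm spot fluorescence with signal to noise across triplicate slides.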 As to conditions: small-molecule microarray, higher = more signal.
Assay [3] can be described thus: probe aCHRDL2 binding to arrayed compounds – biochemical, biotinylated probe, 635/667 nm fluorescence, primary screen (AID 1100). The conditions noted are these: small-molecule microarray, higher = more signal.
Assay [4] is described as follows: change in splice reporter luminescence, either direction, cell-based, HEK293, spliceosome inhibition project, primary screen (AID 1101).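 Note: HEK293 cells carrying a splicing-competent luciferase reporter gene; test concentration not given here.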 As to conditions: HEK293 splicing luciferase reporter, 24 h, higher = more signal, called active from +8 up or from −8 down.
The target of assay [5] is Fibroblast growth factor 10 (Homo sapiens) (UniProt O15520). Put plainly: compounds binding fibroblast growth factor 10 – biochemical, small-molecule microarray, 635 nm fluorescence, primary screen (AID 1102). As to conditions: FGF10 binding, fluorescence 635 nm, higher = more signal.
The test system of assay [6] is glycogen synthase kinase-3 (GSK3A per assay name; protocol says GSK3B). Put plainly: compounds binding glycogen synthase kinase-3 – biochemical, small-molecule microarray, 635 nm fluorescence, GSK3A, primary screen (AID 1103). Note: the record names both GSK3A and GSK3B. The conditions noted are these: fluorescence 635 nm, higher = more signal.
The target of assay [7] is Epidermal growth factor receptor (Homo sapiens) (UniProt P00533). Put plainly: compounds binding epidermal growth factor receptor – biochemical, small-molecule microarray, 635 nm fluorescence, primary screen (AID 1104).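 Note: score merges 667 nm emission intensity with spot signal to noise over triplicate slides.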 As to conditions: EGFR binding, higher = more signal.
The target of assay [8] is Follistatin-related protein 3 (Homo sapiens) (UniProt O95633). Put plainly: compounds binding follistatin-related protein 3 – biochemical, small-molecule microarray, 635 nm fluorescence, primary screen (AID 1105).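 Note: score merges emission near 667 nm and signal to noise per printed spot across three slides.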 The conditions noted are these: FSTL3 binding, higher = more signal.
The target in assay [9] is Dickkopf-related protein 1 (Homo sapiens) (UniProt O94907). Put plainly: small molecules binding DKK1 protein – biochemical, small-molecule microarray, 635 nm fluorescence scan, primary screen (AID 1106).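 Note: score merges emission near 667 nm with signal to noise over three replicate slides.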 As to conditions: higher = more signal.
Assay [10] has as its system Inhibin beta A chain (activin A). Put plainly: small molecules binding activin A – biochemical, small-molecule microarray, 635 nm fluorescence scan, primary screen (AID 1107).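 Note: mouse activin A protein probed at 4.33 µg/mL on printed slides; score merges bound-protein fluorescence near 667 nm with spot signal-to-noise.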 The conditions noted are these: INHBA, higher = more signal.
The subject of assay [11] is Human papillomavirus type 1a protein E7 (residues 44-93). Description: small molecules binding HPV E7 44-93 – biochemical, small-molecule microarray, residues 44-93, 635 nm fluorescence, primary screen (AID 1108).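 Note: E7 fragment applied at 1 µg/mL in TBST for 1 h at 4 C; score combines spot fluorescence with its signal to noise ratio.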 As to conditions: fluorescence 635 nm, higher = more signal.
Assay [12] can be described thus: hepatitis C replication reporter changes, two-sided – Huh7 cells, luciferase reporter, HCV replication inhibitor project, primary screen (AID 1109).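 Note: huh7 hepatoma cells harbouring a luciferase neomycin HCV replicon reporter; luciferase luminescence as measure of HCV replicon replication; test concentration not given here.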 The conditions noted are these: Huh7 HCV replicon luciferase reporter, 48 h; higher = more signal. (Reporter assays use an easily measured gene product as a stand-in for the process of interest.)
Assay [13] addresses Left-right determination factor 2 (Homo sapiens) (UniProt O00292). Description: small molecules binding LEFTY2 protein – biochemical, small-molecule microarray, 635 nm fluorescence scan, primary screen (AID 1110). The conditions noted are these: higher = more signal.
The target of assay [14] is Calmodulin-1 (Homo sapiens) (UniProt P0DP23). Put plainly: small molecules binding calmodulin-1 with EGTA – biochemical, small-molecule microarray, Cy5-labelled CALM1, profiling panel (AID 1111).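 Note: labelled calmodulin applied in Tris saline Tween buffer holding calcium plus EGTA and DTT.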 The conditions noted are these: Cy5-CALM1 binding fluorescence, higher = more signal.
The target is the same in assay [15]. Description: small molecules binding Ca-loaded calmodulin-1 – biochemical, small-molecule microarray, Cy5-labelled CALM1, plus calcium, artefact control for SMM control-protein annotation, profiling panel (AID 1112).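 Note: score merges spot fluorescence with signal to noise from triplicate slides.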 As to conditions: Cy5-CALM1 binding fluorescence, higher = more signal.
Assay [16] is described as follows: probe aWnt5a binding to arrayed compounds – biochemical, biotinylated probe, 635/667 nm fluorescence, primary screen (AID 1113).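 Note: score merges 667 nm fluorescence intensity with signal-to-noise per printed feature.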 As to conditions: small-molecule microarray, higher = more signal.
Assay [17] can be described thus: probe aShh binding to arrayed compounds – biochemical, biotinylated probe, 635/667 nm fluorescence, primary screen (AID 1114).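 Note: probe is biotin-labelled aShh protein from a stem cell growth factor screen; measures binding of labelled protein to compounds printed on the slide; score merges feature fluorescence at 667 nm with signal-to-noise.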 As to conditions: small-molecule microarray, higher = more signal.
Assay [18] in a line: probe aNog binding to arrayed compounds – biochemical, biotinylated probe, 635/667 nm fluorescence, primary screen (AID 1115).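 Note: probe is biotinylated aNog protein used at 0.15 µg/mL for 1 h at 4 C; z-score combines 667 nm fluorescence of each spot with its signal to noise.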 The conditions noted are these: small-molecule microarray, higher = more signal.
The target in assay [19] is Torsin-1A-interacting protein 1 (Homo sapiens) (UniProt Q5JTV8). Description: compound microarray binding of lysate hLAP1 – cell lysate, small-molecule microarray, COS7 lysate, 635/667 nm fluorescence, primary screen (AID 1116). The conditions noted are these: 635 nm fluorescence, higher = more signal.
For assay [20], the target named is Alpha-bungarotoxin (Bungarus multicinctus) (UniProt P60615). Description: compounds binding labelled alpha-BTX control protein – biochemical, small-molecule microarray, Alexa647 label, 635/667 nm fluorescence, artefact control for SMM control protein annotation, profiling panel (AID 1117). The conditions noted are these: alpha-BTX-A647 binding fluorescence, higher = more signal.

Calls of active or inactive are those of the source.

Sequence of Torsin-1A-interacting protein 1 (Homo sapiens) (Q5JTV8 whole entry, looked up): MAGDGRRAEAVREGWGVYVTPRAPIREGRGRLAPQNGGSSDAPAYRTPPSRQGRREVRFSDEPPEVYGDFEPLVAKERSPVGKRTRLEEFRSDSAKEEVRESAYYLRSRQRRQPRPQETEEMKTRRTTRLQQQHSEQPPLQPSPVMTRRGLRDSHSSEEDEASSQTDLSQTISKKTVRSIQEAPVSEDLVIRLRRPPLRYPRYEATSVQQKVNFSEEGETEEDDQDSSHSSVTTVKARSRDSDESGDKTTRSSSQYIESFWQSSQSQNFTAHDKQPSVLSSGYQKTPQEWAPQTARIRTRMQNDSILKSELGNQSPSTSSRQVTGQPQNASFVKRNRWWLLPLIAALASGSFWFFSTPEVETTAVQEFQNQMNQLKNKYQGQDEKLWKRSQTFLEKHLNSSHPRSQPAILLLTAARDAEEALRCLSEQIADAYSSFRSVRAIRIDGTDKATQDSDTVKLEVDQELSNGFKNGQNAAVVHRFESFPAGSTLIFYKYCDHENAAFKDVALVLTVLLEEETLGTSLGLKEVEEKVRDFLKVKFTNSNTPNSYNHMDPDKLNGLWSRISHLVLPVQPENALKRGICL
Sequence of Fibroblast growth factor 10 (Homo sapiens) (O15520 whole entry, looked up): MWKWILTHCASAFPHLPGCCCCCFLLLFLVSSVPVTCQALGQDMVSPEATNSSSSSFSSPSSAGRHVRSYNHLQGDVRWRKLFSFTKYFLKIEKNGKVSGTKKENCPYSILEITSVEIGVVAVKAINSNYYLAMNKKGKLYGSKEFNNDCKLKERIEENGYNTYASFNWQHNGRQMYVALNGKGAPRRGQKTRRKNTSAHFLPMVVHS
Sequence of Alpha-bungarotoxin (Bungarus multicinctus) (P60615 whole entry, looked up): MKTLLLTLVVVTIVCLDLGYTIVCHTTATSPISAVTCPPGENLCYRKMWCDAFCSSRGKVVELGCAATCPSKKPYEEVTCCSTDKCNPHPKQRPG
Sequence of Dickkopf-related protein 1 (Homo sapiens) (O94907 whole entry, looked up): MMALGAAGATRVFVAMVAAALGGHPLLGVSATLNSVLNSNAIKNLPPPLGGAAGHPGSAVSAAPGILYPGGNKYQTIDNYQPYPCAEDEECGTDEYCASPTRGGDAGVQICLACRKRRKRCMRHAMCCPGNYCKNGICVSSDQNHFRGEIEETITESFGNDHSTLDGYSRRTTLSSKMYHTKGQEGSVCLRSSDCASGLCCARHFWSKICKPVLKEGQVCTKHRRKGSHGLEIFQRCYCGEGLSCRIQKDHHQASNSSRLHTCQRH
Sequence of Left-right determination factor 2 (Homo sapiens) (O00292 whole entry, looked up): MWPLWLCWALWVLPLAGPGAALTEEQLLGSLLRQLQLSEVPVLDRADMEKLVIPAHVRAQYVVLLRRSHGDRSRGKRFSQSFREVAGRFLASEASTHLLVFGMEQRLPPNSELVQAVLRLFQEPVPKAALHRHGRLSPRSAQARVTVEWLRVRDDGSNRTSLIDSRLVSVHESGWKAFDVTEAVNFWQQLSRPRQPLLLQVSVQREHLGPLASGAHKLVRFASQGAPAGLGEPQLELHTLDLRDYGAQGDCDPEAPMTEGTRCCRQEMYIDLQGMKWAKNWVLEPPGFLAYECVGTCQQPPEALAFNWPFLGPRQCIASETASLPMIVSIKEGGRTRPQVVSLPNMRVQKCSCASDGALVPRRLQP
Sequence of Epidermal growth factor receptor (Homo sapiens) (P00533 whole entry, looked up): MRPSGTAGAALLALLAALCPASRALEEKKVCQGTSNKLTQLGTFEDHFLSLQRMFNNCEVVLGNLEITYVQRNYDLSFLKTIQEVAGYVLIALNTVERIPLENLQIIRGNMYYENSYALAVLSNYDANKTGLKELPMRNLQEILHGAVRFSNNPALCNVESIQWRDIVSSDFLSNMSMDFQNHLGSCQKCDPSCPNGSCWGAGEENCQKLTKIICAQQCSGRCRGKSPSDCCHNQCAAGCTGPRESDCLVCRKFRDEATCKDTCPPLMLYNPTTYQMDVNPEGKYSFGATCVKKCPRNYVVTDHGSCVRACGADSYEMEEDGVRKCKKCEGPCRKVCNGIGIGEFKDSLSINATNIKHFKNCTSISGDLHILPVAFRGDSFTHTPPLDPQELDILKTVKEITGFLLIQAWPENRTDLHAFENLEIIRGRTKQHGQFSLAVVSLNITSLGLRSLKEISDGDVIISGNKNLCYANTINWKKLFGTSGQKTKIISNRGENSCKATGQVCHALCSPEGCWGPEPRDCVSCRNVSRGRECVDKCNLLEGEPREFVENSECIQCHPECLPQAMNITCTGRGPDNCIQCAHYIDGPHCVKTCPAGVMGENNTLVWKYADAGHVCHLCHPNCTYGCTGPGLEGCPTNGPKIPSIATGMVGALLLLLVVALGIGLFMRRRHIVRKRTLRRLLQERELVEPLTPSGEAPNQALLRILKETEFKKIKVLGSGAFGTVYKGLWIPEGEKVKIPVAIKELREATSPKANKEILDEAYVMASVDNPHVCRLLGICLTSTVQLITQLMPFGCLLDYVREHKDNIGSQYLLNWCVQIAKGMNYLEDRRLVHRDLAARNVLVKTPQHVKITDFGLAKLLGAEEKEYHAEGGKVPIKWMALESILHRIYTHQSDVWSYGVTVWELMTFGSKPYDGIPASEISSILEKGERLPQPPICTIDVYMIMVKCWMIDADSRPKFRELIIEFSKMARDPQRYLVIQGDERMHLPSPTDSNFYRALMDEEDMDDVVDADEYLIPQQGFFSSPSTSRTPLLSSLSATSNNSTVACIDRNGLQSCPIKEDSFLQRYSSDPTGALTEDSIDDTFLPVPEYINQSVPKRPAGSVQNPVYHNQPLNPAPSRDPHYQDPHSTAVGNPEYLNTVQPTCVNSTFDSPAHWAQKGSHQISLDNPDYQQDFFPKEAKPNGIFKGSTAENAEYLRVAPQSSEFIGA
Sequence of Follistatin-related protein 3 (Homo sapiens) (O95633 whole entry, looked up): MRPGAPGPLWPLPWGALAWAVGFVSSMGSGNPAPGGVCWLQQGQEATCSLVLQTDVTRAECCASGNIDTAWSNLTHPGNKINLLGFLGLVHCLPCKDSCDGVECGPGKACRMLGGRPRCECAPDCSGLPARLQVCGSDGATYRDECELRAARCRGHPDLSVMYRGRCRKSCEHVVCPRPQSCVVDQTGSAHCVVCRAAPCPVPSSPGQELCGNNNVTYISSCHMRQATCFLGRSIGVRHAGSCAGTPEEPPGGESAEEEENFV

Turning to `NC(=O)NCC#Cc1ccc2c(c1)[C@]1(C(=O)N2)[C@H](C(=O)Nc2nc3ccccc3s2)[C@H]2C(=O)O[C@H](c3ccccc3)[C@H](c3ccccc3)N2[C@@H]1c1ccccc1OCCO`, the composite z-score is 1.23 in [1]; 1.83 in assay [2]; -0.202 in assay [3]; 1.27 in assay [5]; 0.261 in assay [6]; 0.997 in [7]. In addition, the composite z-score in assay [8] was 1.02; in assay [9], 1.44; in assay [10], 1.08; in assay [11] it was 1.4; in [13], 0.235; in assay [14] it was 1.23. The composite z-score was 0.579 in assay [15]; 0.312 in [16]; -0.0773 in assay [17]; 2.12 in [18]; -0.638 in [19]; 2.74 in assay [20]. For the same compound, the results for the z-score in assay [4] and in assay [12] were -0.137 (inactive) and -1.33, respectively.
Consider `C=CCC(OC(C)=O)[C@@H]1[C@@H](N(Cc2ccc(-c3ccccc3)cc2)C(=O)c2cccc3ccccc23)c2cc(OCCCO)ccc2N1C(=O)c1ccc(-c2ccccc2)cc1` (stereo not given in full), for which the composite z-score in [1] was -0.333; in assay [2], 0.4; in assay [3], 0.672; in assay [5], 0.164; in assay [6] it was 0.366; in assay [7], -0.192. Further, the composite z-score was 0.269 in assay [8]; -0.111 in assay [9]; 1.09 in assay [10]; 0.431 in assay [11]; -0.351 in [13]; 0.468 in assay [14]. Also, the composite z-score is 0.553 in assay [15]; -0.187 in assay [16]; -0.0793 in assay [17]; -0.443 in assay [18]; 0.951 in [19]; 0.445 in assay [20]. The z-score is -1.05 (inactive) in [4] and -0.133 in assay [12].
Take `CCOC(=O)[C@H]1C/C=C/C[C@H](C(=O)OCC)C(=O)O[C@H]2[C@@H](OC)O[C@H](CO)[C@@H](OC(=O)c3c(OC)cccc3OC)[C@@H]2OC1=O`: the composite z-score in [1] was 0.615; in [2], -0.0451; in assay [3], 0.152; in assay [5], 0.803; in assay [6], 0.62; in [7] it was -0.13. The composite z-score in assay [8] was 1.16; in assay [9], 0.764; in assay [10] it was 0.837; in [11], -0.908; in [13], 0.204; in [14], 0.34. Besides, the composite z-score in [15] is 0.208; in assay [16], -0.126; in assay [17], 0.244; in assay [18], 0.65; in assay [19], 0.11; in assay [20] it was 1.1. The values for the z-score in assay [4] and in [12] were 0.837 (inactive) and -3.32, respectively.
For `O=C1C2C=CC(C(O)c3cccc4ccccc34)N(Nc3ccccc3F)C2C(=O)N1c1ccccc1` (stereo not given), the composite z-score in [1] stood at 0.927; in assay [2], 0.977; in [3], 1.02; in [5], 0.606; in [6], 1.18; in [7] it was 0.172. Also, the composite z-score in assay [8] was 0.79; in [9] it was -0.311; in assay [10], 0.723; in assay [11], 1.45; in assay [13], 0.264; in assay [14] it was 1.84. For the same compound, the composite z-score in assay [15] was 0.895; in [16] it was 0.0554; in assay [17], 0.14; in assay [18], 0.737; in assay [19], 1.4; in assay [20] it was 2.15. For the same compound, the z-score in assay [4] was -0.05 (inactive); in assay [12], -0.69.
Turning to `Cc1ccc(S[C@]2(C(=O)O)CC(=O)N(C(C)C)[C@@H]2c2ccc(CO)cc2I)cc1`, the composite z-score in assay [1] is 1.33; in [2] it was 0.831; in [3] it was 1.18; in assay [5], 0.0877; in assay [6], 0.511; in assay [7], -0.645. Moreover, the composite z-score was 0.315 in [8]; -0.27 in [9]; 1.33 in assay [10]; 0.506 in [11]; -0.195 in [13]; 1.75 in [14]. The composite z-score amounted to 0.845 in [15]; 0.0611 in assay [16]; 0.111 in assay [17]; 1.65 in assay [18]; 0.836 in assay [19]; 1.18 in [20]. Moreover, the z-score in assay [4] is -2.55 (inactive); in assay [12] it was -1.31.
For the compound `CCC(CC)C(O)C1C=CC2C(=O)NC(=O)C2N1Nc1ccccn1` (stereo not given), the composite z-score in assay [1] is 0.259; in [2], 0.572; in assay [3], -0.705; in assay [5], 0.269; in assay [6], 0.291; in [7], 0.384. Further, the composite z-score in assay [8] was 0.584; in assay [9], 0.816; in assay [10], 1.29; in [11], 0.365; in assay [13], 0.255; in assay [14] it was 0.0646. The composite z-score in assay [15] was -0.161; in [16], -0.0704; in assay [17] it was -0.217; in assay [18], 0.455; in [19], 0.275; in assay [20], 0.512. Moreover, the z-score in assay [4] is 1.17 (inactive); in assay [12], -0.642.
